From PubChem BioAssay
JMJD2A Tudor: inhibitors of human JMJD2A Tudor domain; hit rate 4.4% among 390,000; AID 504339; O75164; AlphaScreen JMJD2A-Tudor / H3K4me3 peptide binding; Potency, µM (titrated, usually from 114 µM), for the others: top-dose activity change, negative = inhibition, usual class: inhibitors; also: % is scaled to controls: 0 for no effect and ±100 for the full control effect; nearly all actives have a fitted effect of over 50% in size
BAZ2B inh: BAZ2B (human) inhibition. Q9UIF8. AlphaScreen BAZ2B-H3K14Ac peptide displacement. Potency, µM (highest dose often 114 µM), inactives show at the highest dose activity change, negative = inhibition, actives largely listed as inhibitors. hit rate 4.4% among 360,000; also: % is scaled to controls: 0 for no effect and ±100 for the full control effect; nearly all actives have a fitted effect of over 60% in size
Target sequence (Q9UIF8 whole entry, looked up): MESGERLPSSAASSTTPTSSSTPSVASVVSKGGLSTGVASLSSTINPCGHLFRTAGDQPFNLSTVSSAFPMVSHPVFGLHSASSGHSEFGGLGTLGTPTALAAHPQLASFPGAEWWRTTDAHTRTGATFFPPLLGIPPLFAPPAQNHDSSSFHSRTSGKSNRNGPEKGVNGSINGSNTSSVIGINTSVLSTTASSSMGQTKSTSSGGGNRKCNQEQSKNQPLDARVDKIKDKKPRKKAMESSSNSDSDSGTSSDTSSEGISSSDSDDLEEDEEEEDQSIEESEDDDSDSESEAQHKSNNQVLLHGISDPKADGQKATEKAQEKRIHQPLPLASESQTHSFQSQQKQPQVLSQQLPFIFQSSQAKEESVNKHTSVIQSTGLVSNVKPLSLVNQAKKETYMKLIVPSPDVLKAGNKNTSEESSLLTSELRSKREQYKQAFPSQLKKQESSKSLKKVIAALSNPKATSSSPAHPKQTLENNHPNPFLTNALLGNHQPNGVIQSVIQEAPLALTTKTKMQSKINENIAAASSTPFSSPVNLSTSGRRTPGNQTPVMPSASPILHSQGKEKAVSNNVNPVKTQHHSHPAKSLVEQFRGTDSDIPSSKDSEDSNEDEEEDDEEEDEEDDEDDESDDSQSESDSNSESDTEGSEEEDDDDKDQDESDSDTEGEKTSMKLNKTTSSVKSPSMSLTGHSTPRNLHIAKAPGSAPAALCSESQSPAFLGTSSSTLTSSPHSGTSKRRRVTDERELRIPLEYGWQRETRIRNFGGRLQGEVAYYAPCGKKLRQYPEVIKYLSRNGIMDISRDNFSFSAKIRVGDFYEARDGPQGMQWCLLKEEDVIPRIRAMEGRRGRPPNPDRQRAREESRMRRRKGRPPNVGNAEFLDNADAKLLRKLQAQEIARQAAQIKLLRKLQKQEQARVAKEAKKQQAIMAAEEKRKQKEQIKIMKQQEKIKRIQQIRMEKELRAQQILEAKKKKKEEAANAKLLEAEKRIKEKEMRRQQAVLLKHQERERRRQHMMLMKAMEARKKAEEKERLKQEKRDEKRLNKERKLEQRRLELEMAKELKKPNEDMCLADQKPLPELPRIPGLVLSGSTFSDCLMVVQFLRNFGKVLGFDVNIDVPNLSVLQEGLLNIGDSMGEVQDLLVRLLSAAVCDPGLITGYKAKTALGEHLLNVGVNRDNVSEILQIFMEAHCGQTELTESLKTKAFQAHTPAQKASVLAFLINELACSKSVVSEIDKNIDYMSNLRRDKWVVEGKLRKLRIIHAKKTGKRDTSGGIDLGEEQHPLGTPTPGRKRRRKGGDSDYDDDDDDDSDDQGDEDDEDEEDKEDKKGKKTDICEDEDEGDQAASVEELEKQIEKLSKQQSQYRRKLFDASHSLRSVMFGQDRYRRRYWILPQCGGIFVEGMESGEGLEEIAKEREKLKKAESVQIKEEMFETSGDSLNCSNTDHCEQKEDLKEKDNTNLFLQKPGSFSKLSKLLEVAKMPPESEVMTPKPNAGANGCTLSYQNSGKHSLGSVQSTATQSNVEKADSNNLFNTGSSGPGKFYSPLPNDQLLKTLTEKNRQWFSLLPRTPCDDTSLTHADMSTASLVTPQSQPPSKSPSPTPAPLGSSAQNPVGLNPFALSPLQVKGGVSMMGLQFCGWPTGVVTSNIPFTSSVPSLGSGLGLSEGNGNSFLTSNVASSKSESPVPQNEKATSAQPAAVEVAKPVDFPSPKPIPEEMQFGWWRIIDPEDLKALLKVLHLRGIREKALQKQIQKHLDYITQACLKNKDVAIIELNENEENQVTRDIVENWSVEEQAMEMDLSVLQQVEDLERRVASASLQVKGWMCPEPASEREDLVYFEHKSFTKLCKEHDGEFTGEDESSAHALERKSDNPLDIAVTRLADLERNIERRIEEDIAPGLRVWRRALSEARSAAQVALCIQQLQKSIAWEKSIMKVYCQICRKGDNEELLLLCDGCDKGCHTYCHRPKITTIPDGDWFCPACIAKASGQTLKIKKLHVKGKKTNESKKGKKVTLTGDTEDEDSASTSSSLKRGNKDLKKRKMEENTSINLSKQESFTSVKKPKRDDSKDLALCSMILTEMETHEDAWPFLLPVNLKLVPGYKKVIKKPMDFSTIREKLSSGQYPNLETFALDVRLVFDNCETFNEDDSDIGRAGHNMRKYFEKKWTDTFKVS
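Inhibition is scored as reduced AlphaScreen emission. The BAZ2B/b-H3(5-23)K14Ac complex (50 nM each) in PBS pH 7.4, 0.01% Tween-20 meets compound (up to 110 uM) for 30 min at RT before bead addition.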
Sfp PPTase inh: blocks B. subtilis Sfp PPTase activity; Q9F4F7; Biochemical Sfp PPTase activity, qHTS; Potency, µM, for the others: largest response in the series, negative = inhibition, usual class: inhibitors; hit rate 3.5% among 310,000;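 also: the enzyme is Sfp with the accession as filed and its product quenches rhodamine fluorescence; 0% = enzyme reaction without inhibitor and -100% = no enzyme wells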
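Compounds were incubated with enzyme (final 15 nM) for 15 min at room temperature before substrate addition started the reaction. Fluorescence at 525 nm excitation, 598 nm emission was recorded immediately and after 30 minutes.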
L3MBTL1 block: L3MBTL1 (human) inhibition; Q9Y468; AlphaScreen L3MBTL1–H3K9me1 peptide binding; Potency, µM (top dose mostly 57.1 µM), inactives show top-dose activity, negative = inhibition, most hits filed as inhibitors; hit rate 0.66% among 230,000; AID 485360; also: % is scaled to controls: 0 for no effect and ±100 for the full control effect; nearly all actives have a fitted effect of over 60% in size
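AlphaScreen proximity signal between nickel-chelate acceptor and streptavidin donor beads (final 10 ug/mL) reports binding of 50 nM L3MBTL1 to 75 nM biotin-H3 K9me1 peptide; complex incubated with compounds 30 min at room temperature; cefsulodin titration as control.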
HP1b chromo inh: inhibitors of HP1-beta chromodomain binding to methylated histone tails; Potency, µM (series often up to 114 µM), for inactives: top-dose activity change, negative = inhibition, most hits filed as inhibitors; AID 540317; P83916; hit rate 0.56% among 390,000; AlphaScreen HP1-beta / biotin-H3K9me3 peptide binding; also: nearly all actives have a fitted effect of over 70% in size
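HP1-beta protein (50 nM final) preincubated 30 min at room temperature with biotinylated H3(1-18)K9me3 peptide (50 nM) in PBS pH 7.4, 0.01% Tween-20, then compound added for 30 min. AlphaScreen streptavidin donor/nickel chelate acceptor beads (10 ug/mL final), 30 min dark, luminescence read.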
G9a block: blocks human histone lysine methyltransferase G9a; hit rate 8.8% among 350,000; Potency, µM (doses to about 102 µM), for the others: top-dose activity, negative = inhibition, actives largely listed as inhibitors; AID 504332; G9a H3K9 monomethylation, AlphaScreen, 2 h; also: % is scaled to controls: 0 for no effect and ±100 for the full control effect; nearly all actives have a fitted effect of over 75% in size
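Step 1: enzyme (final 20 nM) with compound, 15 min RT. Step 2: substrate peptide 500 nM and SAM 20 uM, 2 h RT. Step 3: anti-H3K9me1 antibody and AlphaScreen beads, 10 min, then plate read.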
Active calls of the source: *; ? = inconclusive; . = no result shown; [ ] = dose if it differs, or a comment. The list is not random: actives were taken first. Their share in the collection is about 12%. Calls follow the shape of the dose curve; as a rule, active = well fitted curve in the direction sought with a large enough effect; inconclusive = small, poorly fitted or top-dose-only effect, or another doubt; inactive = no such curve, though single readings can be large; an effect the other way counts as inactive or inconclusive. Potency is read from the fitted curve at half-maximal effect.

SMILES	JMJD2A Tudor	BAZ2B inh	Sfp PPTase inh	L3MBTL1 block	HP1b chromo inh	G9a block
Cc1cccc(-c2cc3nc(C)cc(NCCCn4ccnc4)n3n2)c1	-22.9%[11.4 µM]	17.8µM*	-5.0%	.	-12.6%	?
COc1ccc(/C=C2\CCC/C(=C\c3ccc(OC)c(OC)c3OC)C2=O)c(OC)c1OC	?	?	-23.2%	.	?	?
CCOC(=O)Cc1csc(NC(=O)c2cc(OC)cc(OC)c2)n1	79.4µM*	7.8%	3.3%	5.4%	25.0%	16.4%[59 µM]
Cc1ccc(NC(=O)c2cnccn2)cc1S(=O)(=O)N(C)C	-20.9%	6.4%	2.9%	5.3%	24.7%	-18.7%[59 µM]
CN(CC(=O)Nc1ccccc1Cl)C(=O)COC(=O)CSc1ccc(Cl)cc1	-17.4%	-3.6%	.	5.4%	36.2%	-14.5%[59 µM]
CC1CCN(C2=C(NS(=O)(=O)c3ccccc3)C(=O)c3ccccc3C2=O)CC1	14.1µM*	6.31µM*	-1.3%	11.2µM*	14.1µM*	3.98µM*
Cc1ccc(S(=O)(=O)NCC(c2ccc(N(C)C)cc2)N2CCOCC2)cc1 (stereo not given)	?	-34.7%	.	.	-22.8%	?
COc1cc(OC)c(-c2nn3c(-c4n[nH]c5c4CCC5)nnc3s2)cc1OC	-21.5%[57.1 µM]	.	.	.	13.0%[57 µM]	.
CN(C)/C=N/C(=S)Nc1ccccc1F	7.5%	-5.9%	-24.6%	-2.2%	18.7%	7.4%[12.7 µM]
Cc1cc(C)n(-c2nc(NCC3CCCO3)c3c4c(sc3n2)COC(C)(C)C4)n1 (stereo not given)	-15.2%	10.1%	-2.2%	.	33.6%	1.78µM*
CCOc1cc(CNc2ccc3c(c2)OCCO3)cc(Br)c1OCC(N)=O	50.1µM*	44.7µM*	1.1%	-18.5%	-38.6%	12.6µM*
CNC(=S)N1N=C(c2ccc(Br)cc2)CC1c1ccc(OC)cc1 (stereo not given)	2.51µM*	-34.0%	44.7µM*	-0.5%	?	2.51µM*
Cc1cccc(N2CCN(C(=O)c3cc4c(=O)n(C)c5ccccc5c4n3C)CC2C)c1 (stereo not given)	?	?	?	.	14.1%	44.7µM*
COc1cc(OC)cc(-c2nnc3n2N=C(c2c(OC)cccc2OC)CS3)c1	?	.	-19.6%	.	.	.
CNCCCNC(=O)c1ccc(/C=N/O)nc1	20µM*	22.4µM*	79.4µM*	.	17.5%	?
O=C(CN1CCOCC1)NNC(=S)Nc1ccc(Cl)cc1	-13.0%	?	16.3%	-15.0%	31.1%	39.8µM*
CC(=O)c1cccc(NC(=O)c2oc(=O)c3ccccc3c2-c2ccccc2)c1	-26.5%	-16.4%	.	.	27.6%	-0.9%[59 µM]
CCN(CC)C(=S)NC(=O)c1cccnc1	?	?	50.1µM*	1.7%	?	.
Cc1cccnc1NC(=S)NCc1ccco1	-26.3%	?	15.8µM*	-1.5%	11.8%	2.51µM*
Nc1ccc2nc(-c3ccc(-c4nc5ccc(N)cc5[nH]4)cc3)[nH]c2c1	-33.3%	?	-5.7%	.	19.0%	5.2%
COC(=O)C1=C[C@@H](C(=O)OC)C2C3=C(C(=O)[C@@]2(C)NC(=O)c2ccccc2)[C@H](C)n2c(=O)n(C)c(=O)n2[C@@H]3C1 (stereo not given in full)	-11.0%	.	22.0%	.	26.0%	.
CC(=O)c1cc(-c2ccccc2)n(CCC(=O)NCc2cccs2)c1C	-15.0%	50.1µM*	-2.7%	2.0%[11.4 µM]	2.8%	13.1%[12.7 µM]
COc1ccc(-n2c(SC)nc3sc4c(c3c2=O)CCN(C)C4)cc1	-24.2%	-30.4%	-6.4%	.	24.6%	?
CCOC(=O)c1ncn2c1C(=O)OC2(C)C	17.8µM*	?	?	-7.5%	7.8%	?
O=C(Nc1ccccc1Br)C1CC(=O)N(c2ccc3c(c2)OCCO3)C1 (stereo not given)	-16.4%	6.4%	.	10.3%	10.2%	79.4µM*
